The text below walks through data of the supplement of paper PMC4894684.

Counter-ions that a name gives are not always drawn. ± gives the standard deviation of the averaged measurements. A value given as a limit tells only on which side of the number the result lay.

The test system of this assay is Toxoplasma gondii RH (in HFF). Description: parasite growth relative to the screen mean (all compounds = 100%); higher = less inhibition of parasite growth. The settings on record: 5 µM; 72 h; oxygen 21 %. The method in brief:
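Each value is parasite growth expressed against the screen mean, averaged over two screens, where the mean of all compounds = 100%. The screen used 5 µM final compound on confluent human foreskin fibroblasts infected with RH β-Gal–GFP Toxoplasma (MOI 1:5) within 2 h and grown 72 h at 21% O2. Parasite number was measured by a CPRG β-Gal assay against in-plate standard curves.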
Consider `CN1Cc2ccccc2[C@@H]2c3cccc4[nH]cc(c34)C[C@H]21`, for which the parasite growth was determined as 132 ± 9.8%.
`C[C@@H](N)Cc1cnc[nH]1` [(R)-(-)- α-Methylhistamine dihydrobromide]: the parasite growth came out at 107 ± 25%.
`O=C(O)CCC(CP(=O)(O)O)C(=O)O` (stereo not drawn) [PMPA (NAALADase inhibitor)]: the parasite growth was found to be 126 ± 9.3%.
The same measure for `O=C1CN=C(c2cccc(Br)c2)c2oc3ccccc3c2N1`: 96 ± 4.5%; for `C[C@@]12N[C@@H](Cc3ccccc31)c1ccccc12` [(-)-MK 801 maleate]: 111 ± 10%.
The same measure for `CC(=O)N1CC[N+](C)(C)CC1` [4-Acetyl-1,1-dimethylpiperazinium iodide]: 130 ± 13%.
The figure for `Cc1ccc(C[N+](C)(C)C)o1` [5-Methylfurmethiodide] is 100 ± 6.6%; for `CS(=O)(=O)Nc1ccc(Cc2noc(-c3ccc4[nH]cc(CCN)c4c3)n2)cc1` it is 124 ± 6.6%; for `CCCN(CCC)C1Cc2cc(OC)c(OC)cc2C1` it is 123 ± 7.5%.
Regarding `O=C(CCCN1CCC2(CC1)C(=O)NCN2c1ccccc1)c1ccc(F)cc1` [Spiperone hydrochloride], the parasite growth stood at 99.8 ± 36%.
`CC(=O)[C@H]1CC[C@H]2[C@@H]3CC[C@H]4C[C@](C)(O)CC[C@]4(C)[C@H]3CC[C@]12C` [Ganaxolone] showed a parasite growth of 147 ± 17%.
The figure for `O=C(O)c1nn(Cc2ccc(Cl)cc2Cl)c2ccccc12` [Lonidamine] is 77.9 ± 20%; for `CCCN(C/C=C/I)C1CCc2ccc(O)cc2C1` (stereo not drawn) [7-Hydroxy-PIPAT maleate] it is 181 ± 37%.
`C1CCc2nnnn2CC1` [Pentylenetetrazole] displayed a parasite growth of 110 ± 22%.
Take `C[C@H](N)Cc1cnc[nH]1` [(S)-(+)-a-Methylhistamine dihydrobromide]: the parasite growth was found to be 113 ± 11%.
`BrC1C(Br)C(Br)C(Br)C(Br)C1Br` (stereo not drawn) [1,2,3,4,5,6-Hexabromocyclohexane] had a parasite growth of 112 ± 29%.
For `CC[C@@H](CO)NC(=O)[C@@H]1C=C2c3cccc4[nH]cc(c34)C[C@H]2N(C)C1` [Methylergometrine maleate], the parasite growth was 177 ± 41%.
In the case of `Clc1ccc(C2=CCCC3CCC2N3)cn1` (stereo not drawn) [UB 165 fumarate], the parasite growth turned out to be 106 ± 11%.
The figure for `N#Cc1ccc(N2CCN(C(=O)COc3ccc4[nH]cc(CCN)c4c3)CC2)cc1` [Donitriptan hydrochloride] is 78.6 ± 12%.
The figure for `COc1cc(N)c(Cl)cc1C(=O)NC1CN2CCC1CC2` (stereo not drawn) [Zacopride hydrochloride] is 142 ± 12%; for `Oc1ccc2c3c1O[C@H]1c4[nH]c5ccccc5c4C[C@@]4(O)[C@@H](C2)N(CC2CC2)CC[C@]314` [Naltrindole hydrochloride] it is 148 ± 35%.
As to `O=c1ccc2[nH]cc(C3=CCNCC3)c2[nH]1`, the parasite growth was 65.2 ± 3.1%.
On to `CC(=O)N(C)c1cccc(-c2ccnc3c(C(=O)c4cccs4)cnn23)c1` [Indiplon], for which the parasite growth was determined as 79.5 ± 17%.
The figure for `NCCc1c[nH]c2ccc(O)cc12` [Serotonin] is 106 ± 15%; for `CN(C)c1ccc(/C=C2\CCCN=C2c2cccnc2)cc1` [DMAB-anabaseine dihydrochloride] it is 97.4 ± 15%; for `C=CCN1CC[C@]2(C)c3cc(O)ccc3C[C@H]1C2C` (single isomer, unassigned; (+)) it is 97.7 ± 5.9%.
`Oc1ccc2c3c1O[C@H]1c4[nH]c5c(c4C[C@@]4(O)[C@@H](C2)N(CC2CC2)CC[C@]314)C[C@@]1(O)[C@H]2Cc3ccc(O)c4c3[C@@]1(CCN2CC1CC1)[C@H]5O4` [nor-Binaltorphimine dihydrochloride] registered a parasite growth of 123 ± 3.2%.
`O=C(N[C@H]1CN2CCC1CC2)c1ccc(Cl)cc1` registered a parasite growth of 146 ± 25%.
For `S=C=Nc1cccc(C2(N3CCCCC3)CCCCC2)c1` [Metaphit], the parasite growth amounted to 51.3 ± 6%.
The figure for `COc1ccc(C[C@H]2NC[C@H](O)[C@H]2OC(C)=O)cc1` [Anisomycin] is below 0%; for `CC(C)(C)NCC(O)COc1cccc2[nH]c(C#N)cc12` (stereo not drawn) [Cyanopindolol hemifumarate] it is 130 ± 6.7%; for `CC12NC(Cc3ccccc31)c1ccccc12` (single isomer, unassigned; (+)) [(+)-MK 801 maleate] it is 123 ± 15%.
The same measure for `CC(C(=O)OC1CC2CCC(C1)N2C)c1ccc(Br)cc1` (stereo not drawn) [PG-9 maleate]: 101 ± 1.4%; for `CC(CN)CC(=O)O` (stereo not drawn) [3-Methyl-GABA]: 119 ± 4.7%.
The same measure for `CN1[C@@H]2CC[C@H]1CC(OC(=O)N1Cc3ccccc3NC1=O)C2` (stereo partly drawn) [DAU 5884 hydrochloride]: 97.7 ± 16%; for `CCOC(=O)c1cncn1[C@H](C)c1ccccc1` [Etomidate]: 114 ± 17%.
For `O[C@H]1[C@H](O)[C@@H](O)CN2CC[C@H](O)[C@H]12` [Castanospermine], the parasite growth worked out at 150 ± 7.6%.
The same measure for `NC(C(=O)O)c1nn[nH]n1` (racemic) [(RS)-(Tetrazol-5-yl)glycine]: 146 ± 30%.
